# Laboratory results published in PubChem BioAssay (NCATS).
# Values joined by “and” are separate entries in the source; they are usually repeats but may differ in a detail not shown here. Identical values can stand only once. A number with no mark means an inactive call. Inconclusive results are not listed. A call without a number means that no potency is given here. Active and inactive are the calls of the source. Unless noted, calls follow the shape of the dose curve; as a rule, active = well fitted curve in the direction sought with a large enough effect; inconclusive = small, poorly fitted or top-dose-only effect, or another doubt; inactive = no such curve, though single readings can be large; an effect the other way counts as inactive or inconclusive.
# Experiments:
# [1] = Cell Viability - HepG2 (AID 433; calls by dose curve;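 also: potency is read from the fitted curve at half-maximal effect; cells exposed to compound for 40 hours; potency for ATP loss meaning cytotoxicity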); settings: qHTS
# Outline: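 ATP luminescence (CellTiter-Glo) after 40 h compound exposure, 37 °C, HepG2, 1500 cells/well, complete medium. Normalized: DMSO = basal, 100 uM tamoxifen = 100% inhibition. AC50 via standard Hill equation.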
# [2] = Cell Viability - HUV-EC-C (AID 542); settings: HUV-EC-C endothelial cell viability, qHTS; series mostly up to 92.2 µM;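 also: cells exposed to compound for 40 hours; nearly all actives have a fitted effect of over 35% in size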
# Outline: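 Decrease in cellular ATP, quantified by luciferase luminescence, reflects toxicity in normal human vascular endothelial HUV-EC-C cells given compound for 40 hr in complete culture medium. Values are AC50s from concentration-response curves.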
# [3] = Cellular Toxicity (caspase-3) HUV-EC-C (AID 656); settings: HUV-EC-C cells, caspase-3 activation (apoptosis), vehicle = 0, 100 µM tamoxifen = 100%; series mostly up to 92.2 µM
# Outline: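 Luminescent caspase-3/7 activation (aminoluciferin substrate cleavage) in HUV-EC-C cells after 16 hr compound exposure, 37°C. Signal normalized to DMSO basal and 100 uM tamoxifen as 100%; AC50 from concentration-response fitted with the Hill equation.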
# [4] = Cellular Toxicity (caspase-3) H-4-II-E (AID 663); settings: H-4-II-E rat hepatoma; Potency: caspase-3 activation; series mostly up to 92.2 µM; also: potency is read from the fitted curve at half-maximal effect;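 as to caspase-3 activation: cells exposed to compound for 16 hr before readout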
# Outline: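 Luminescence from caspase-cleaved aminoluciferin substrate, read 20 min after reagent addition, reports caspase 3/7 activation in rat H-4-II-E cells after 16 hr compound exposure. Normalized to DMSO (basal) and 100 uM tamoxifen (100%); AC50 from Hill fits.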
# [5] = Cellular Toxicity (caspase-3) NIH 3T3 (AID 666); settings: NIH 3T3 caspase-3 activation, apoptosis/toxicity; series mostly up to 92.2 µM; also: potency is read from the fitted curve at half-maximal effect
# Outline: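 Concentration-response qHTS in NIH 3T3 mouse fibroblasts scores caspase-3/7 activation as rising luminescence after 16 hr compound exposure. Signals are scaled between DMSO-only and 100 uM tamoxifen.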
# [6] = Cellular Toxicity (caspase-3) Renal Proximal Tubule (AID 667); settings: renal proximal tubule cells; series mostly up to 91.7 µM;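 also: cells exposed to compound for 16 hours at 37 °C before detection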
# Outline: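 Luminescent caspase 3/7 signal from peptide-aminoluciferin cleavage measures apoptosis in freshly isolated rat kidney proximal tubule cells after 16 h compound exposure. Concentration-response data are normalized to DMSO and 10 uM staurosporine, and AC50 values come from Hill equation fits.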
# [7] = Cell Viability - LYMP2-001 (AID 921); settings: LYMP2-001 lymphoblastoid cell viability; series mostly up to 92.2 µM; also: nearly all actives have a fitted effect of over 70% in size
# Outline: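 CellTiter-Glo luminescence (intracellular ATP) after 24 hr compound exposure at 37 C, 2500 lymphoblastoid cells/well in complete medium. AC50 fitted with standard Hill equation; tetraoctylammonium bromide positive control.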
# [8] = MultiTox-Fluor Cytotoxicity Assay - LYMP1-001 - Dead Cells (AID 946); settings: LYMP1-001 lymphoblastoid cells, dead-cell protease fluorescence; series mostly up to 92.2 µM
# Outline: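 Seed 2500 LYMP1-001 cells/well, incubate 5 hr at 37 C; add compound, 16 hr at 37 C; add MultiTox-Fluor reagent, 60 min RT; read dead-cell fluorescence Ex/Em=485/520. Normalize to DMSO and 15 uM tetraoctylammonium bromide.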
# [9] = MultiTox-Fluor Cytotoxicity Assay - LYMP1-002 - Live Cells (AID 955); settings: LYMP1-002 lymphoblastoid live-cell protease fluorescence viability; series mostly up to 46.1 µM;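 also: cells exposed to compound for 16 hours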
# Outline: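 Cytotoxicity in the human lymphoblastoid line LYMP1-002 is measured as loss of live-cell protease activity after 16 h treatment in complete culture medium. AC50 is derived from Hill-equation fits of qHTS concentration-response data.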
# [10] = Cell Viability - LYMP1-003 - Assay at 40 hr (AID 964); settings: LYMP1-003 lymphoblastoid viability; series mostly up to 92.2 µM; also: nearly all actives have a fitted effect of over 60% in size
# Outline: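 This qHTS cytotoxicity screen treats human lymphoblastoid cells (LYMP1-003) with compounds for 40 hr and quantifies cellular ATP via luciferase luminescence.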
# [11] = Cell Viability - LYMP2-003 (AID 965); settings: LYMP2-003 lymphoblastoid cell viability; series mostly up to 92.2 µM;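 also: cells exposed to compounds for 24 h before reading; nearly all actives have a fitted effect of over 50% in size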
# Outline: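 CellTiter-Glo luminescence (cellular ATP) after 24 h compound exposure at 37 C in complete medium; 2500 cells/well, 5 h settling beforehand. Concentration-response fitted to standard Hill equation for AC50. Tetraoctylammonium bromide served as positive control.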
# [12] = Cell Viability - LYMP2-023 (AID 975); settings: LYMP2-023 lymphoblastoid cell viability; series mostly up to 92.2 µM;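 also: cells exposed to compound for 24 hours at 37 °C; nearly all actives have a fitted effect of over 55% in size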; also: potency is read from the fitted curve at half-maximal effect
# Outline: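 Concentration-dependent drop in intracellular ATP measures acute cytotoxicity in a human lymphoblastoid line treated for 24 hours in complete culture medium. AC50 values are taken from Hill-equation fits of qHTS data.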
# [13] = Cell Viability - LYMP2-012 (AID 982); settings: LYMP2-012 lymphoblastoid cell viability qHTS; series mostly up to 92.2 µM;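 also: cellular ATP by luciferase luminescence where a drop means cytotoxicity; cells exposed to compound for one day before reading; nearly all actives have a fitted effect of over 55% in size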
# [14] = Cell Viability - LYMP2-026 (AID 989); settings: LYMP2-026 lymphoblastoid cell viability, qHTS; series mostly up to 92.2 µM; also: nearly all actives have a fitted effect of over 50% in size
# Outline: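 Concentration-dependent loss of intracellular ATP in human lymphoblastoid cells after 24 hr at 37 C, quantified by luciferase luminescence. AC50 derived from standard Hill equation.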
# [15] = target: Vitamin D3 receptor (Homo sapiens) (UniProt P11473); assay: qHTS assay for small molecule agonists of vitamin D receptor signaling (AID 588543; calls by dose curve); settings: HEK293T VDR-UAS-bla, beta-lactamase ratio, 16 h; series mostly up to 76.8 µM
# Outline: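 β-lactamase reporter, VDR-UAS-bla HEK293T, agonist mode. Cells plated 5 h at 37 °C, compound titration 16 h at 37 °C, CCF4 dye 2 h RT, ratio 460/530 nm. Hill fit → EC50, efficacy vs 50 nM 1α,25-(OH)2D3.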
# [16] = qHTS assay for small molecule disruptors of the mitochondrial membrane potential - 5 hr assay (AID 651755; calls by dose curve; also: nearly all actives have a fitted effect of over 40% in size); settings: JC-1-type ratio dye; series mostly up to 92.2 µM
# Outline: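 HepG2 cells, attached overnight at 37C, were exposed to compound or DMSO for 5 hr at 37C, 5% CO2. Mito-MPS dye was then added for 30 min, and fluorescence read at 490/535 nm (monomers) and 540/590 nm (aggregates).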
# [17] = target: Nuclear receptor subfamily 1 group I member 2 (Rattus norvegicus) (UniProt Q9R1A7); assay: qHTS assay for small molecule activators of the rat pregnane X receptor (rPXR) signaling pathway (AID 651751; call rule not given here); settings: rPXR reporter cells, luciferase (One-Glo), 24 h
# [18] = qHTS assay for small molecule activators of the human pregnane X receptor (PXR) signaling pathway (AID 720659; call rule not given here); settings: DPX-2 HepG2 CYP3A4-luciferase, 24 h; series mostly up to 92.3 µM
# [19] = Cell Viability - LYMP2-015 (AID 971); settings: LYMP2-015 lymphoblastoid cell viability; series mostly up to 92.2 µM; also: nearly all actives have a fitted effect of over 55% in size; also: potency is read from the fitted curve at half-maximal effect
# Outline: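 Acute toxicity was scored as a concentration-dependent drop in intracellular ATP in lymphoblastoid cells after 24 hr compound exposure in complete medium. Detection used CellTiter-Glo luciferase luminescence.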
# [20] = Cell Viability - LYMP2-006 (AID 978); settings: LYMP2-006 lymphoblastoid cell viability, qHTS; series mostly up to 92.2 µM;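 also: cells exposed to compound for 24 hours; nearly all actives have a fitted effect of over 60% in size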; also: potency is read from the fitted curve at half-maximal effect
# Outline: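 qHTS, 1536-well; 2500 cells/well, 5 hr 37 C; cpd 24 hr 37 C; CellTiter-Glo 30 min RT; luminescence. Tetraoctylammonium bromide pos. ctrl. AC50 via Hill eqn.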
# Chain of Vitamin D3 receptor (Homo sapiens) (P11473 whole entry, looked up): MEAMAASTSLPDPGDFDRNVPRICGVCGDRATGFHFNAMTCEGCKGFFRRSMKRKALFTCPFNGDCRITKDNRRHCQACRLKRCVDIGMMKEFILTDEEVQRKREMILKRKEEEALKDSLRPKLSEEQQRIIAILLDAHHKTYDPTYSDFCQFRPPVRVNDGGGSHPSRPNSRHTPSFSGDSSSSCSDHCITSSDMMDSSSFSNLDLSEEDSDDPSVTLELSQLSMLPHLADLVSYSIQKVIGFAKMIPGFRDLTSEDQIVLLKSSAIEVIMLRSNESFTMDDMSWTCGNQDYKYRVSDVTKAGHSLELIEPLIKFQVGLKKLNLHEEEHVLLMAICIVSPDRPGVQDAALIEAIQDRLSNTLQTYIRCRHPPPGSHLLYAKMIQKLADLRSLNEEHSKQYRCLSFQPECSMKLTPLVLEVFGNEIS
# Chain of Nuclear receptor subfamily 1 group I member 2 (Rattus norvegicus) (Q9R1A7 whole entry, looked up): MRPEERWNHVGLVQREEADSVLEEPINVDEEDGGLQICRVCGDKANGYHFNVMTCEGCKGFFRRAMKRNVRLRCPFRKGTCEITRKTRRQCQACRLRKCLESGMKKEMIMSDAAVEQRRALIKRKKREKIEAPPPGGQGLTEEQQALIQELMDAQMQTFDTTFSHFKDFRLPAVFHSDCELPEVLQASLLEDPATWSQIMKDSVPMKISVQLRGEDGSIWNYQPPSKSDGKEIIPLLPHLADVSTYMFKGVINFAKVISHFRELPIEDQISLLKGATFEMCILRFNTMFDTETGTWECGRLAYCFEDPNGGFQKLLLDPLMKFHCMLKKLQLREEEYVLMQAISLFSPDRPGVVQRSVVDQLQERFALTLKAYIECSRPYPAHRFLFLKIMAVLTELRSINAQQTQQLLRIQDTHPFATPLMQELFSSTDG
SMILES,Potency [1] [µM],Potency [2],outcome [3],Potency [4],Potency [5],outcome [6],Potency [7],outcome [8],outcome [9],Potency [10],Potency [11],Potency [12],Potency [13],Potency [14],outcome [15],Potency [16],max response [17],outcome [18],Potency [19],Potency [20]
CC(=O)NNc1ccccc1,> 92,inactive,inactive,inactive,inactive,inactive,inactive,inactive,inactive,inactive,inactive,inactive,inactive,inactive,inactive,inactive,-6.67%,inactive,–,–
CC(Cl)CCl (centres undefined),> 92,–,inactive,inactive,–,inactive,inactive,–,inactive,inactive,inactive,–,inactive,–,inactive,inactive,3.07%,inactive,inactive,inactive
CCCCC(CC)COC(=O)c1ccc(C(=O)OCC(CC)CCCC)c(C(=O)OCC(CC)CCCC)c1 (centres undefined),> 92,inactive,inactive,inactive,inactive,inactive,inactive,–,–,inactive,inactive,inactive,inactive,inactive,inactive,–,0.711%,inactive,–,inactive
C=CC#N,> 92,inactive,inactive,inactive,inactive,–,inactive,inactive,inactive,inactive,inactive,inactive,–,inactive,inactive,inactive,-2.96%,inactive,inactive,inactive
S=C1NCCN1,> 92,inactive,–,–,–,–,inactive,inactive,inactive,–,inactive,inactive,inactive,inactive,inactive,–,6.01% and -10.7%,inactive,inactive,inactive
ClCCOCOCCCl,> 92,inactive,inactive,inactive,inactive,inactive,inactive,inactive,–,inactive,inactive,–,inactive,inactive,inactive,inactive,0.986%,inactive,inactive,inactive
O=C(O)C(Br)Br,> 92,inactive,–,inactive,–,inactive,inactive,inactive,inactive,inactive,inactive,inactive,inactive,inactive,–,inactive,1.77%,inactive,inactive,inactive
O=[N+]([O-])/C=C/c1ccccc1,–,–,inactive,6.31 µM (active),25.1 µM (active),–,–,inactive,inactive,inactive,–,50.1 µM (active),–,–,inactive,inactive,–,–,39.8 µM (active),39.8 µM (active)
CCCCCC[N+](=O)[O-],> 92,inactive,inactive,inactive,inactive,–,–,inactive,inactive,inactive,inactive,inactive,inactive,–,inactive,inactive,1.74%,inactive,inactive,inactive
